D2 antag – antagonists of human D2 dopamine receptor | P14416 | HEK293 TREx D2 cells, calcium flux, dopamine EC80 | inhibition, % at 10 µM | 340,000 tested, 2% active | AID 485344; in the data active = inhibition above about 30%; inactive = below that, where a call was filed; also: 0% is about no effect
Target sequence (P14416 whole entry, looked up): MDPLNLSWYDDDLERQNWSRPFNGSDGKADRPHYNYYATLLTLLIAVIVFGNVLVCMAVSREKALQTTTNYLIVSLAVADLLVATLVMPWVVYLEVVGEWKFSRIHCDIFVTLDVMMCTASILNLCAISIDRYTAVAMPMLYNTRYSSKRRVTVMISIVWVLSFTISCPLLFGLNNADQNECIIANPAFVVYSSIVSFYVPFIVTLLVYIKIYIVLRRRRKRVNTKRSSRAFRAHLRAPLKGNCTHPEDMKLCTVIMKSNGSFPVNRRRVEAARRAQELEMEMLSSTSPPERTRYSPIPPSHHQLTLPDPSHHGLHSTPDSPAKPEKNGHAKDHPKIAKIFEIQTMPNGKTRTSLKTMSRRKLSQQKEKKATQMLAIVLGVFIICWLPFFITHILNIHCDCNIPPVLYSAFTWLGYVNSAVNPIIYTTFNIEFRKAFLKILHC
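Compounds are added to dye-loaded, induced HEK293 T-REx cells coupled to calcium release via D2; after a 3 min kinetic read an EC80 dopamine stimulus is given and fluorescence is recorded for 3 more min.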
D2 PAM-1 – positive allosteric modulators of human D2 dopamine receptor | HEK293 T-REx D2, calcium flux, EC20 dopamine potentiation | P14416 | 340,000 tested, 0.34% active | AID 485347 | potentiation, % at 10 µM;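 active = potentiation over 3 SD above the plate norm, cut at about 30% in these data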; also: 0% is about no effect
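Primary screen. Calcium kinetics in induced HEK293 T-REx D2 cells: compound pre-addition 180 s, EC20 dopamine, 180 s more.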
D2 ag-1 – agonists of human D2 dopamine receptor; 340,000 tested, 0.53% active; activation, % at 2 µM; AID 485358; HEK293 T-REx D2 cells, calcium flux agonist mode;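 active = activation over 3 SD above normal in the single-dose calcium agonist read, cut at about 30% in these data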; also: 0% is about no effect
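Tetracycline-induced HEK293 Trex cells with D2 receptor force-coupled to calcium signaling, plated overnight at 30 C and loaded with no-wash calcium dye. Calcium flux read kinetically for 180 s after compound addition; responses flag agonists.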
D2 ag-2 – activates the human D2 dopamine receptor; DiscoveRx PathHunter D2 beta-arrestin, luminescence, 90 min; 100% = 57 uM dopamine signal; 360,000 tested, 0.084% active; activation, % (test concentration not listed); in the data active = activation above about 40%; inconclusive = between about 15% and that limit
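Agonist mode: compounds alone added to overnight-plated D2 PathHunter cells for 90 min at 37 C, with 57 uM final dopamine (EC100) defining full response. Beta-arrestin recruitment detected by chemiluminescent reagent, read after 1 h at ambient temperature.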
D2 PAM-2 – human D2 receptor positive allosteric modulation; P14416; DiscoveRx D2 beta-arrestin cells, luminescence, 90 min; 100% = 57 uM dopamine signal; potentiation, % (test concentration not listed); 360,000 tested, 0.23% active; AID 624464; in the data active = potentiation above about 50%; inconclusive = mostly about 30% to 49%
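PathHunter D2 cells, attached overnight at 37 deg C, received compound in DMSO plus dopamine at EC20 (50 nM final) for 90 min at 37 deg C. Beta-arrestin recruitment was read as luminescence after 1 h with detection reagent at ambient temperature.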
The depositor's hits bear a star; ? = inconclusive; . = not tested or not shown. Compounds with a hit are over-represented: about 2.4% of the library has one in this group of screens.

SMILES	D2 antag	D2 PAM-1	D2 ag-1	D2 ag-2	D2 PAM-2
COc1ccc(C(=O)O/N=C(\N)c2ccncc2)cc1OC	1	-3	0	?	85*
[S-]C(=Nc1ccc(Cl)cc1)N[n+]1ccccc1	62*	13	-2	-8	-5
C=CCn1c(N)c(-c2nc3ccccc3n2C)sc1=S	-14	31*	1	-1	-9
Cc1ccc(NC(=O)CN(C)C(=O)Cn2c(=O)oc3ccccc32)cc1	-2	7	1	2	-12
CN1CCN(C2=Nc3ccccc3Oc3ccc(Cl)cc32)CC1	91*	-31	-1	-6	-36
O=C(Nc1ccc(S(=O)(=O)Nc2nccs2)cc1)c1cccc(N2C(=O)c3ccccc3C2=O)c1	-12	4	0	-1	-8
Cc1cc(C)cc(NC(=O)Nc2ccc(-n3ccc(C(F)(F)F)n3)cc2)c1	11	-13	2	5	-7
CCCCNCCOCCOc1ccccc1-c1ccccc1	76*	-21	0	2	-27
COC(=O)c1c(NC(=O)C(C)C)sc2c1C(C(=O)OC)CC2 (configuration not stated)	0	47*	0	-3	-7
CCN(CC)S(=O)(=O)c1ccc(C(=O)NCC2(N3CCOCC3)CCCCC2)cc1	7	6	-2	2	-10
COc1ccc(-c2cc(C(F)(F)F)nc(N3CCN(C)CC3)n2)cc1	39*	-18	0	-2	-39
COc1ccc(Br)cc1CN1CCN(Cc2c[nH]c3ccccc23)CC1	87*	-22	2	-3	-15
O=C(O)c1ccc(N/N=C/c2ccc(-c3cccc(Cl)c3)o2)cc1	.	.	.	12	3
Cc1ccc(CNC(=O)C2CCN(S(=O)(=O)c3cccc4nonc34)CC2)cc1	-5	-2	1	-2	4
COc1ccc(-n2ncc3c(NCCC4=CCCCC4)ncnc32)cc1	.	18	1	.	.
Cc1cc(OCC(O)CN2CCc3ccccc3C2)ccc1Cl (configuration not stated)	79*	-23	0	10	-23
CC(C)CC(=O)Nc1ccc(S(=O)(=O)N2CCCC2)cc1	-25	5	-1	-5	-5
Cc1ccc(C)c(OC(=O)CSc2nnc(-c3ccc4c(c3)OCO4)o2)c1	.	5	1	.	.
Cc1nn(C)c(C)c1/C=N/NC(=O)CCn1cc([N+](=O)[O-])cn1	32*	6	0	-2	-8
COc1cccc(-c2nc3c(C#N)c[nH]n3c2NC2CCCC2)c1OC	.	-2	3	.	.
Cc1ccccc1NC(=O)CC1SC(=Nc2ccc(O)cc2)NC1=O (configuration not stated)	14	-14	3	-2	-8
CCOc1cc(C(=O)NN2CCOCC2)cc(OCC)c1OCC	36*	1	0	-2	0
COc1ccc(Cc2noc(CN(C)C3CC(C)(C)NC(C)(C)C3)n2)cc1OC	10	6	-1	-6	-5
COc1cc(NS(=O)(=O)c2ccc(NC(=O)/C(=C\c3ccccc3OC)NC(=O)c3ccccc3)cc2)nc(OC)n1	32*	1	0	0	2
Cc1ccc(Nc2nnc(C)c(=O)[nH]2)cc1	43*	-4	-3	4	-5
SMILES	D2 antag	D2 PAM-1	D2 ag-1	D2 ag-2	D2 PAM-2
COc1ccc(NC(=O)CC2SC(N3CCOCC3)=NC2=O)cc1OC (configuration not stated)	73*	-22	1	2	-3
CCn1cc(CN2CCC(C(=O)Nc3ccc(Oc4cccnc4)cc3)CC2)cn1	31*	-6	-3	-4	17
CCN(CC(=O)N1CCC(C(N)=O)CC1)S(=O)(=O)c1cc(Cl)ccc1Cl	.	.	.	-2	3
COC(=O)c1c(CSc2cccc(C)c2)noc1C(=O)NCc1ccco1	0	-10	-2	-1	-23
CCCCOC(=O)c1ccc(NC(=O)C2(c3cccs3)CCOCC2)cc1	.	-6	1	.	.
COC(=O)c1c(NS(=O)(=O)c2cccs2)sc2c1CCCC2	41*	9	0	-2	-2
O=C(CN(c1ccccc1)S(=O)(=O)c1ccc(Cl)cc1)Nc1cccnc1	34*	-33	1	-3	-11
CCOc1nc(NCCO)nc(NCCC2=CCCCC2)n1	-15	49*	0	-2	-5
CCN1CCN(c2nc3c(C)cccn3c(=O)c2/C=C(\C#N)S(=O)(=O)c2ccccc2)CC1	37*	.	0	0	-7
CN(C)c1ccc(CNC(=O)CCn2cccn2)cc1	.	-8	0	.	.
CC(C)CCNC(=O)C1CCC(CNS(=O)(=O)c2ccc(Cl)cc2)CC1 (configuration not stated)	34*	4	-3	-2	-7
Cc1cccc(/C(N)=N/OC(=O)c2ccco2)c1	1	-4	0	13	56*
COc1ccc(N2C(=O)C(Cl)=C(N3CCCC(C)C3)C2=O)cc1 (configuration not stated)	-15	3	-1	-4	10
CCOc1ccc(NC(=O)NCc2ccccn2)cc1	6	10	1	0	-1
CC(=O)c1ccccc1OCCOc1ncnc2sccc12	14	-8	0	0	-1
COC(=O)c1ccc(CNC(=O)/C=C/[C@H]2O[C@@H](n3cc(C)c(=O)[nH]c3=O)C[C@@H]2O)cc1	.	.	.	-7	-2
CCOC(=O)C1=C(COc2ccccc2)NC(=O)NC1c1ccc(Br)cc1 (configuration not stated)	-3	-2	0	-1	-3
CS(=O)(=O)Nc1nc2n(n1)C(c1ccccc1)C=C(c1ccc(Br)cc1)N2 (configuration not stated)	-5	-6	2	?	75*
Cc1ccc(C)c(N2N=C(C(=O)Nc3ccc(N4CCOCC4)cc3)CCC2=O)c1	35*	0	0	-3	-11
COC(=O)c1ccccc1NC(=O)c1cnn2c(C(F)F)cc(C3CC3)nc12	-27	33*	-2	-1	15
O=C1C2C3CCC(O3)C2C(=O)N1c1cc(OCC(F)F)cc([N+](=O)[O-])c1 (configuration not stated)	35*	-4	0	-5	-23
CC1CCC(NC(=O)c2ccc(-n3cncn3)c([N+](=O)[O-])c2)CC1 (configuration not stated)	36*	-7	1	-4	27
Cn1cc(NC(=O)OCc2ccc(Cl)cc2)c(C(F)(F)F)n1	-31	11	0	-4	-5
COc1ccc(N2CCN(C(=O)c3ccc(NS(=O)(=O)c4cccc(F)c4)cc3)CC2)cc1	3	34*	0	0	3
COc1cccc(CNC(=O)c2ccc(NC(=O)N3CCCCc4ccccc43)cc2)c1OC	.	-3	.	.	.
COC(=O)c1cc2n(n1)CCN(Cc1ccc(OC)cc1)C2=O	-4	-4	0	2	-3
COc1cc(OC)c(C(=O)Oc2ccc3c(c2)OCO3)cc1OC	30*	13	0	1	-6
CCOc1ccc(Br)cc1S(=O)(=O)Nc1cccc(S(=O)(=O)N2CCOCC2)c1	.	.	.	6	0
CCOC(=O)CNC(=O)CSc1ncnc2c1cnn2-c1ccc(C)cc1	5	-5	0	1	-3
O=C(N/N=C/c1cccc([N+](=O)[O-])c1)c1ccc(Br)cc1	3	6	0	2	-9
